Source: PubChem BioAssay (EPA / NIEHS)
Inconclusive results are not listed. Active and inactive are the calls of the source. Rule for the calls, unless noted: active = hit-call score of the fitted dose curve at least 0.9, where 1 is the maximum; inactive = score below 0.9.

Legend:
[1] = ATG_RORE_CIS: Attagene CIS-FACTORIAL HepG2 Assay for human RAR-related Orphan Receptor Element (RORE) (AID 2282959); settings: HepG2 Attagene cis-factorial RORE reporter, mRNA; actives raise or lower the signal
Summary of the method: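 Multiplexed reporter assay measuring mRNA induction from a cis promoter element in transiently transfected HepG2 cells after 24 h treatment. Detection via RT-PCR and capillary electrophoresis fluorescence; DMSO serves as baseline.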

[2] = ATG_Sox_CIS: Attagene CIS-FACTORIAL HepG2 Assay for human SRY-box transcription factor (SOX) (AID 2282960); settings: HepG2 Attagene cis-factorial SOX reporter, mRNA; actives raise or lower the signal
Summary of the method: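 Cells were transfected with reporter constructs under cis-regulatory promoters, then exposed to chemicals for 24 h. Reporter transcripts were quantified by fluorescence after RT-PCR and capillary electrophoresis; activity was fitted in both directions against DMSO.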

[3] = target: Transcription factor Sp1 (Homo sapiens) (UniProt P08047); assay: ATG_Sp1_CIS: Attagene CIS-FACTORIAL HepG2 Assay for human Specificity Protein 1 (Sp1) (AID 2282961); settings: HepG2 Sp1 cis-reporter transcription, actives raise or lower the signal
Chain of Transcription factor Sp1 (Homo sapiens) (P08047 whole entry, looked up): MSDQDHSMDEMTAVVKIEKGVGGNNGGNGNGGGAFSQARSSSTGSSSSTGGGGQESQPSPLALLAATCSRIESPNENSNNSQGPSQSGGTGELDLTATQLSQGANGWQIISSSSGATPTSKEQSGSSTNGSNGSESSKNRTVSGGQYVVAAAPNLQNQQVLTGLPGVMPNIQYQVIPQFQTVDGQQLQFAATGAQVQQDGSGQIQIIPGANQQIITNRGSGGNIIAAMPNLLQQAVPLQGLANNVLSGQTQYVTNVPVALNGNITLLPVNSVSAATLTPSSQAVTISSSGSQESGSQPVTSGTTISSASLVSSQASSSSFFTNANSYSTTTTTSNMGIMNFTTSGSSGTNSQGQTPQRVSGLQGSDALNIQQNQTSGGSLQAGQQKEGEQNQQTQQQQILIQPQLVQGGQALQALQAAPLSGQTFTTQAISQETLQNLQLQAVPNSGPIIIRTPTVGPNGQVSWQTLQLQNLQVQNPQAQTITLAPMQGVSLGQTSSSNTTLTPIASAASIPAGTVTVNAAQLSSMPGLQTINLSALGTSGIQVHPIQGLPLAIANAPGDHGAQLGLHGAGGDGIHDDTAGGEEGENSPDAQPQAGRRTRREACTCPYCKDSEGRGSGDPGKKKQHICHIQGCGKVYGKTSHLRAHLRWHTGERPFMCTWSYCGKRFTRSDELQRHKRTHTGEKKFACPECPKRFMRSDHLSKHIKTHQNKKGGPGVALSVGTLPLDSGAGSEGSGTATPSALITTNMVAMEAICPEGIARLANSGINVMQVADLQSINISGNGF
Summary of the method: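 Measures mRNA induction of an Sp1-linked reporter in HepG2 cells 24 h post-dosing. Multiplexed reporters read by RT-PCR and capillary electrophoresis; DMSO serves as negative control and baseline.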

[4] = ATG_SREBP_CIS: Attagene CIS-FACTORIAL HepG2 Assay for human Sterol Regulatory Element Binding (SREBP) (AID 2282962); settings: HepG2 Attagene cis-factorial SREBP reporter, mRNA; actives raise or lower the signal
Summary of the method: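 Readout: fluorescent reporter-transcript peaks resolved by capillary electrophoresis after RT-PCR. Cells were human HepG2 carrying transfected cis-promoter reporter constructs, dosed for 24 h. Gain or loss of signal was fitted against DMSO controls.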

[5] = target: Signal transducer and activator of transcription 3 (Homo sapiens) (UniProt P40763); assay: ATG_STAT3_CIS: Attagene CIS-FACTORIAL HepG2 Assay for human Signal Transducer and Activator of Transcription 3 (STAT3) (AID 2282963); settings: HepG2, Attagene cis-factorial STAT3 reporter transcription; actives raise or lower the signal
Chain of Signal transducer and activator of transcription 3 (Homo sapiens) (P40763 whole entry, looked up, the tested form may be a part): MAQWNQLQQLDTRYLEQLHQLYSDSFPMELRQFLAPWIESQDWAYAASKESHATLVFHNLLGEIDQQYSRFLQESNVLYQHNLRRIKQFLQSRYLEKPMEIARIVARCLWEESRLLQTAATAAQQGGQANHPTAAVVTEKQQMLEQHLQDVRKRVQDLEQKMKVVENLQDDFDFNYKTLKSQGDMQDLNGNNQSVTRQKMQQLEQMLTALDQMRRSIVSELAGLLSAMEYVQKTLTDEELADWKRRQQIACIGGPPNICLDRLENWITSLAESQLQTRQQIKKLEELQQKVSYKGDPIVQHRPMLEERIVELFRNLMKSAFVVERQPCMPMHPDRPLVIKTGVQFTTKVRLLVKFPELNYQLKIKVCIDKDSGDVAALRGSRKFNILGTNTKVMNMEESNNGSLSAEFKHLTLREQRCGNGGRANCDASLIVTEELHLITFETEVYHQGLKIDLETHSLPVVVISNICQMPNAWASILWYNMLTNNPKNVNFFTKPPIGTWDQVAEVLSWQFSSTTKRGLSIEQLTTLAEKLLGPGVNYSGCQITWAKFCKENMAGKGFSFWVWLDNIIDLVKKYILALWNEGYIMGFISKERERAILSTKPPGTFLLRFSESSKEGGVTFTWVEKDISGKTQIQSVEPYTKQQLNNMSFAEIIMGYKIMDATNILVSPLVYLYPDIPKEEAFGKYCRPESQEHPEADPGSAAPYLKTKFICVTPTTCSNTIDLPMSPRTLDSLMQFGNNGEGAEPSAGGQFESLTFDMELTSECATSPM
Summary of the method: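 Readout: fluorescent reporter mRNA fragments resolved by capillary electrophoresis. Setup: HepG2 transfected with MRTUs reporting endogenous transcription-factor activity, dosed 24 h. Gain or loss of signal fitted bidirectionally against DMSO control.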

[6] = ATG_TA_CIS: Attagene CIS-FACTORIAL HepG2 Assay for human TA Basal Promoter (AID 2282964); settings: HepG2 Attagene CIS-factorial TA basal promoter reporter; actives raise or lower the signal
Summary of the method: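 Steps: transfect HepG2 with MRTUs; dose 24 h; isolate RNA, DNase-treat, reverse-transcribe; PCR and FAM-label reporter cDNA; digest with HpaI 2h at 37 C; run capillary electrophoresis. Activity fitted both directions against DMSO.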

[7] = ATG_TCF_b_cat_CIS: Attagene CIS-FACTORIAL HepG2 Assay for human T-Cell-Factor with beta-catenin (TCF/b-cat) (AID 2282965); settings: HepG2 TCF/beta-catenin cis-reporter transcription, actives raise or lower the signal
Summary of the method: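 Cells of the HepG2 line carry transiently transfected reporter units whose promoters respond to endogenous factors. Twenty-four hours post-dosing, reporter mRNA induction is measured by fluorescent RT-PCR and capillary electrophoresis, with DMSO as baseline.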

[8] = ATG_TAL_CIS: Attagene CIS-FACTORIAL HepG2 Assay for human TAL Basal Promoter (AID 2282966); settings: HepG2 Attagene cis-factorial TAL promoter reporter; actives raise or lower the signal;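 note: background control endpoint measuring basal TAL promoter reporter mRNA not a specific factor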
Summary of the method: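 Basal-promoter background-control endpoint from a multiplexed HepG2 reporter panel. Cells were exposed 24 h, then reporter mRNA was read by RT-PCR/CE fluorescence and fitted in both directions relative to DMSO.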

[9] = ATG_VDRE_CIS: Attagene CIS-FACTORIAL HepG2 Assay for human Vitamin D Receptor Element (VDRE) (AID 2282968); settings: HepG2 VDRE cis-reporter transcription, actives raise or lower the signal
Summary of the method: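 Transient MRTU transfection of HepG2, 24 h compound exposure. Readout: reporter transcripts via RT-PCR and capillary electrophoresis, fluorescence. Bidirectional fit vs DMSO.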

[10] = target: Nuclear receptor subfamily 1 group I member 3 (Homo sapiens) (UniProt Q14994); assay: ATG_CAR_TRANS: Attagene TRANS-FACTORIAL HepG2 Assay for human Constitutive Androstane Receptor (CAR) (AID 2282969; active = hit-call score of the fitted dose curve at least 0.9, where 1 is the maximum;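 note: activators raise reporter mRNA above DMSO so AC50 marks induction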); settings: HepG2 Attagene TRANS-FACTORIAL CAR reporter
Chain of Nuclear receptor subfamily 1 group I member 3 (Homo sapiens) (Q14994 whole entry, looked up, the tested form may be a part): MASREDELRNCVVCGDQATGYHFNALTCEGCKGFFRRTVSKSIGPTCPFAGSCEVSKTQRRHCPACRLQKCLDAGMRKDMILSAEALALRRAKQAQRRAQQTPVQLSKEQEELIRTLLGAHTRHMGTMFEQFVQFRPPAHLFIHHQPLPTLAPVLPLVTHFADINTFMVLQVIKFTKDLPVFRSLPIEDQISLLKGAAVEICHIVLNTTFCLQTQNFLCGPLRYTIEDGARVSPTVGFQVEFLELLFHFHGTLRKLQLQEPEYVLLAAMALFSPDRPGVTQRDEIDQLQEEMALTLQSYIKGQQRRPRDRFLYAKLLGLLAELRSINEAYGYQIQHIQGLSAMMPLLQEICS
Summary of the method: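 Transiently transfected HepG2, multiplex TRANS reporters (CAR-Gal4 chimera driving GAL4-UAS reporter). 24 h dosing. Readout: reporter transcript by RT-PCR + capillary electrophoresis, fluorescence intensity; positive direction vs DMSO.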

[11] = target: X-box-binding protein 1 (Homo sapiens) (UniProt P17861); assay: ATG_Xbp1_CIS: Attagene CIS-FACTORIAL HepG2 Assay for human X-box Binding Protein 1 (XBP1) (AID 2282972); settings: HepG2 XBP1 cis-element reporter, Attagene multiplex; actives raise or lower the signal
Chain of X-box-binding protein 1 (Homo sapiens) (P17861 whole entry, looked up, the tested form may be a part): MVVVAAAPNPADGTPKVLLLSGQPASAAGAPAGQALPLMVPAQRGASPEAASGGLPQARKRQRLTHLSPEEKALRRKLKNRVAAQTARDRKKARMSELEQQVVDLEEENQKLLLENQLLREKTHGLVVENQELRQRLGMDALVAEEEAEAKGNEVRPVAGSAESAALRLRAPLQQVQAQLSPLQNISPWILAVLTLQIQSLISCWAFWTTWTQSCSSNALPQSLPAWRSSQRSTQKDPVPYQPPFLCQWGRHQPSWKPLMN
Summary of the method: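 Read-out: fluorescent reporter mRNA fragments resolved by capillary electrophoresis after RT-PCR. Human HepG2 liver cells carried transfected cis-promoter reporter units and were exposed to chemicals for 24 hours. Gain or loss of signal fitted relative to DMSO baseline.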

[12] = ATG_GAL4_TRANS: Attagene TRANS-FACTORIAL HepG2 Assay for GAL4 (Internal Marker) (AID 2282976; active = hit-call score of the fitted dose curve at least 0.9, where 1 is the maximum); settings: HepG2 Attagene TRANS GAL4 internal marker reporter
Summary of the method: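 Background-control readout: GAL4-UAS reporter transcript in transiently transfected HepG2 cells after 24 h compound exposure. Measured by RT-PCR, 6-FAM primer extension, HpaI digest and capillary electrophoresis; gain-of-signal fit versus DMSO.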

[13] = ATG_PPRE_CIS: Attagene CIS-FACTORIAL HepG2 Assay for human Peroxisome Proliferator-activated Response Element (PPRE) (AID 2282958); settings: HepG2 PPRE cis-element reporter, Attagene transcription factor profiling; actives raise or lower the signal
Summary of the method: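 Transcript-level reporter induction in transfected HepG2 cells after 24 h chemical exposure, quantified by fluorescence from RT-PCR products separated by capillary electrophoresis.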

[14] = target: Estrogen receptor (Homo sapiens) (UniProt P03372); assay: ATG_ERa_TRANS: Attagene TRANS-FACTORIAL HepG2 Assay for human Estrogen Receptor alpha (ERa) (AID 2282970; active = hit-call score of the fitted dose curve at least 0.9, where 1 is the maximum); settings: HepG2 Attagene TRANS ERa GAL4 reporter, mRNA
Chain of Estrogen receptor (Homo sapiens) (P03372 whole entry, looked up, the tested form may be a part): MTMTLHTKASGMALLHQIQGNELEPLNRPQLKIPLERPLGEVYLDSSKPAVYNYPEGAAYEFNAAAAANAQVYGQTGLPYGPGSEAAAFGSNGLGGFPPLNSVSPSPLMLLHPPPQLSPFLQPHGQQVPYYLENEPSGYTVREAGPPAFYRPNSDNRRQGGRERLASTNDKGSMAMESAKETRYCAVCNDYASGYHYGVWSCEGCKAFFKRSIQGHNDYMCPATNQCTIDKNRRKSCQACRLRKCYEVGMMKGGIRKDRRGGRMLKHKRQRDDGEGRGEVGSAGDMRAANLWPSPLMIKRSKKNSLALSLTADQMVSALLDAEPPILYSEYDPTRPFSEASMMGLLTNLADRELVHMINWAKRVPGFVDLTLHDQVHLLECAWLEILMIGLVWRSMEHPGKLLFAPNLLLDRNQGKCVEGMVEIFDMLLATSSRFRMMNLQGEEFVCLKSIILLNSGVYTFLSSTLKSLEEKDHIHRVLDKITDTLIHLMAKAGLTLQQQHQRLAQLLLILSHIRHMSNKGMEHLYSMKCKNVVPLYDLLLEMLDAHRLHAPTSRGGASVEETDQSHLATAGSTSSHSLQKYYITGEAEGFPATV
Summary of the method: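 Gal4-fusion ERa transactivation, measured as reporter transcript level in transiently transfected HepG2 cells. Exposure 24 h; RT-PCR plus capillary electrophoresis with fluorescence detection.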

[15] = target: Estrogen-related receptor gamma (Homo sapiens) (UniProt P62508); assay: ATG_ERRg_TRANS: Attagene TRANS-FACTORIAL HepG2 Assay for human Estrogen-Related Receptor gamma (ERRg) (AID 2282977; active = hit-call score of the fitted dose curve at least 0.9, where 1 is the maximum;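 note: hits increase reporter signal over DMSO so potencies reflect activators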); settings: HepG2 Attagene TRANS reporter, ERRg transactivation
Chain of Estrogen-related receptor gamma (Homo sapiens) (P62508 whole entry, looked up, the tested form may be a part): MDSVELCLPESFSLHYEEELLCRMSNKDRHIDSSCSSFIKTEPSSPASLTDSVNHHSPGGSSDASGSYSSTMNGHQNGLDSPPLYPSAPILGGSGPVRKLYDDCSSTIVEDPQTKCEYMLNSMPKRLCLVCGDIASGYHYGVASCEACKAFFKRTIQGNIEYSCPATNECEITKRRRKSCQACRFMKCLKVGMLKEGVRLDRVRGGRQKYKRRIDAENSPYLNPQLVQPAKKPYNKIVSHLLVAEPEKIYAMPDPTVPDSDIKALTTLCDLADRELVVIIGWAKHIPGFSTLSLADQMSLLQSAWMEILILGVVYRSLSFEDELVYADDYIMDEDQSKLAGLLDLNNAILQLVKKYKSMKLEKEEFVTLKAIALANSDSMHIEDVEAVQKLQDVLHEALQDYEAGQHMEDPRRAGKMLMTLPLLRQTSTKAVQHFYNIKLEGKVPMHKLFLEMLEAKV
Summary of the method: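 Exogenous NR-Gal4 chimera activity was assessed in HepG2 cells bearing transfected GAL4-UAS reporters. After 24 h dosing, total RNA underwent RT-PCR, fluorescent primer extension and HpaI digestion before capillary electrophoresis, with gain of signal scored against DMSO.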

[16] = target: Glucocorticoid receptor (Homo sapiens) (UniProt P04150); assay: ATG_GR_TRANS: Attagene TRANS-FACTORIAL HepG2 Assay for human Glucocorticoid Receptor (GR) (AID 2282978; active = hit-call score of the fitted dose curve at least 0.9, where 1 is the maximum;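 note: activators score as hits since higher reporter transcript over DMSO is fitted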); settings: HepG2 Attagene TRANS GR reporter, mRNA transcription
Chain of Glucocorticoid receptor (Homo sapiens) (P04150 whole entry, looked up): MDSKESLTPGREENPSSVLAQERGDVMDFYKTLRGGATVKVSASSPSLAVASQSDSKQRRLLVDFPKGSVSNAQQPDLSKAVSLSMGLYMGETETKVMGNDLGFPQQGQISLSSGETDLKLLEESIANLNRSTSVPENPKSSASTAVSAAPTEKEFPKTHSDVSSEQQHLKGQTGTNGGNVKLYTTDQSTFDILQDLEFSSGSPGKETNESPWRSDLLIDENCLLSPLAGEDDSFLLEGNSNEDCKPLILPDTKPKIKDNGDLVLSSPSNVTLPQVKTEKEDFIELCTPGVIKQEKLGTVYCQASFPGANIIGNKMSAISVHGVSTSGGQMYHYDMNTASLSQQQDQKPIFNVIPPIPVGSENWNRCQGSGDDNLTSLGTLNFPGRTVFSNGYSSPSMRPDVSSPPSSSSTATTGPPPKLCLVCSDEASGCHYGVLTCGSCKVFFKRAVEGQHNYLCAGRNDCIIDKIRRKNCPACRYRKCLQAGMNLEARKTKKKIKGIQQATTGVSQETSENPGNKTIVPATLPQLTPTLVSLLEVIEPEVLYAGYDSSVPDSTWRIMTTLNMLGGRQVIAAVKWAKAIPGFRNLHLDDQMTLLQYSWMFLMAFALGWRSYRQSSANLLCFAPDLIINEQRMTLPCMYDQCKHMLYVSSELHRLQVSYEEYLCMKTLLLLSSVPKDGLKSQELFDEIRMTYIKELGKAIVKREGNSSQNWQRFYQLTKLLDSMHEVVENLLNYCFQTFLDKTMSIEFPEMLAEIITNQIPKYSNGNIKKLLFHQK
Summary of the method: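 Multiplexed TRANS reporter system, HepG2; 24 h exposure; RNA → oligo(dT) RT → reporter-specific PCR → 6-FAM primer extension → HpaI cut → CE fluorescence. Gain-of-signal vs DMSO.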

[17] = ATG_TGFb_CIS: Attagene CIS-FACTORIAL HepG2 Assay for human Transforming Growth Factor (TGF) (AID 2282967); settings: HepG2 Attagene CIS TGFb reporter, mRNA transcription; actives raise or lower the signal
Summary of the method: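 Cells were dosed for 24 hours, after which total RNA was reverse-transcribed and reporter sequences amplified, labeled and sized by capillary electrophoresis. Activity was fitted in both directions against DMSO.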

[18] = ATG_M_19_TRANS: Attagene TRANS-FACTORIAL HepG2 Assay for M19 Transcription Factor (Internal Marker) (AID 2282974; active = hit-call score of the fitted dose curve at least 0.9, where 1 is the maximum); settings: HepG2 Attagene TRANS-FACTORIAL M19 internal marker reporter
Summary of the method: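 After transfection of HepG2 with GAL4-UAS-driven reporter constructs, cells are dosed for 24 h. Total RNA is reverse-transcribed, reporter sequences PCR-amplified and labelled, then HpaI-digested and sized by capillary electrophoresis.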

[19] = target: Steroid hormone receptor ERR1 (Homo sapiens) (UniProt P11474); assay: ATG_ERRa_TRANS: Attagene TRANS-FACTORIAL HepG2 Assay for human Estrogen-Related Receptor alpha (ERRa) (AID 2282971; active = hit-call score of the fitted dose curve at least 0.9, where 1 is the maximum); settings: HepG2 Attagene TRANS reporter, ERRa transactivation
Chain of Steroid hormone receptor ERR1 (Homo sapiens) (P11474 whole entry, looked up, the tested form may be a part): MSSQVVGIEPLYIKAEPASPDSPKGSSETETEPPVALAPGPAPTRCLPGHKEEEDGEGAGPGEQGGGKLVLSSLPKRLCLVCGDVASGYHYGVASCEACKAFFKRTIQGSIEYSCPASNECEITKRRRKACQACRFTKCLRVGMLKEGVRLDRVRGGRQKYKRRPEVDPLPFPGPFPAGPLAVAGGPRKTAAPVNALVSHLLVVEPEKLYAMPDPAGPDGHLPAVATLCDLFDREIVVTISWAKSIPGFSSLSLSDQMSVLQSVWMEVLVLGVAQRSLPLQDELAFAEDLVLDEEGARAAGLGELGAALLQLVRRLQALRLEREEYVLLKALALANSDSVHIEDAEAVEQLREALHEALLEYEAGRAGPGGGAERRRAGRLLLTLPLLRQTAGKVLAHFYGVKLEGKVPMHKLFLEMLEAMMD
Summary of the method: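 HepG2 cells transiently transfected with GAL4-UAS reporter units and chimeric NR-Gal4 constructs; after 24 hour compound incubation, reporter mRNA quantified by RT-PCR, fluorescent labelling and capillary electrophoresis, gain of signal versus DMSO.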

Measured: AC50

CN(C)c1ccc(N=NS(=O)(=O)O)cc1
active: [1] 38.6 µM
not listed: [13] | [14] | [15] | [16] | [17] | [18] | [19]
inactive: all other assays above

O=c1[nH]c2ccc(S(=O)CCN3CCC(Cc4ccc(F)cc4)CC3)cc2o1 (stereo unspecified)
active: [2] 66.5 µM | [4] 31.2 µM | [9] 55.1 µM | [11] 71.1 µM
not listed: [10] | [17] | [18] | [19]
inactive: all other assays above

O=C(O)CCN(C1(C(=O)NO)CCCC1)S(=O)(=O)c1ccc(Oc2ccc(F)cc2)cc1
not listed: [1] | [12] | [14] | [15] | [16] | [19]
inactive: all other assays above

CCNc1ccccc1
not listed: [14] | [15] | [16] | [17] | [18] | [19]
inactive: all other assays above

COC(=O)c1ccccc1O
inactive: [1] | [2] | [3] | [4] | [5] | [6] | [7] | [8] | [11]
active: [9] 26.4 µM | [14] 25.1 µM

CC(C)c1cccc(C(C)C)c1N1C(=O)c2ccc(O)cc2C1=O
inactive: [5] | [6] | [8] | [18]
active: [13] 26.9 µM | [2] 122 µM | [3] 74.2 µM | [4] 100 µM | [7] 100 µM | [9] 33.9 µM | [11] 100 µM

O=C1CCCCCN1
not listed: [10] | [12] | [14] | [16] | [17] | [18] | [19]
inactive: all other assays above

CNS(=O)(=O)c1cc(C(=O)N2CCC(CCN3C4CCC3CC(n3c(C)nc5ccccc53)C4)(c3cccc(F)c3)CC2)c(Cl)cc1F (stereo unspecified)
active: [13] 3.63 µM | [4] 3.32 µM | [7] 7.52 µM | [9] 5.14 µM
not listed: [10] | [14] | [15] | [16] | [19]
inactive: all other assays above

CC/C(=C\C(=N/O)C(N)=O)C(C)[N+](=O)[O-] (stereo unspecified)
active: [7] 100 µM
not listed: [10] | [15] | [16] | [17]
inactive: all other assays above
